IMPase cell inh – qHTS Assay for Identifying the Cell-Membrane Permeable IMPase Inhibitors | CHO-M1 cells, IP1 accumulation, HTRF TR-FRET ratio | inhibition (IP1 accumulation), % at 46.1 µM | AID 901, 2007 | 120,000 tested, under 10 active | Inositol monophosphatase 1 (Rattus norvegicus), P97697; active = well fitted curve in the direction sought with a large enough effect in the signal ratio, not every such curve was filed as active; inconclusive = small, poorly fitted or top-dose-only effect, or a change in a side signal; inactive = no such curve, though single readings can be large or run the other way; the % refers to the signal ratio;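 also: cells stimulated with carbachol in lithium chloride buffer; higher means more IMPase inhibition seen as more IP1 and lower FRET ratio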
Target sequence (P97697 whole entry, looked up): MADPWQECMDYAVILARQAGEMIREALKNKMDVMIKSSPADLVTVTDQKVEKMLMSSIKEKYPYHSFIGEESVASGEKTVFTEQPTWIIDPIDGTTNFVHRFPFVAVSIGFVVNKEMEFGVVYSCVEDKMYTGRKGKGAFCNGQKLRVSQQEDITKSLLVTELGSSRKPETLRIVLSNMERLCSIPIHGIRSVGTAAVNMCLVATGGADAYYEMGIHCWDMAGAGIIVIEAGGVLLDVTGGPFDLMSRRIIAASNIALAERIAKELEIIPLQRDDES
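The IP-One HTRF competitive assay in carbachol-stimulated CHO-M1 cells quantifies cellular IP1. Compounds spanned up to 46 uM final, and activity is expressed as AC50 from concentration-response fits of the ratio and donor data.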
HPGD inh – qHTS Assay for Inhibitors of HPGD (15-Hydroxyprostaglandin Dehydrogenase). 15-hydroxyprostaglandin dehydrogenase [NAD(+)] (Homo sapiens), P15428. purified HPGD, NADH fluorescence kinetic, PGE2 substrate. Potency, µM, usual class: inhibitors. 150,000 compounds, 4.3% hits; active = well fitted inhibition curve with a large enough effect, not every such curve was filed as active; inconclusive = small, poorly fitted or top-dose-only effect, or another doubt; inactive = no such curve, though single readings can be large or run the other way
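NADH formation kinetics: reaction with 30 uM PGE2 and 1 mM NAD+ (final), 20 nM enzyme, Tris-HCl pH 8 with Tween 20, after 15 min compound preincubation at room temperature. Fluorescence change, last versus first of five reads.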
IMPase Li cell – qHTS Assay for Identifying the Cell-Membrane Permeable IMPase Inhibitors: Potentiation with Lithium. CHO-M1 cells, IP1 TR-FRET (IP-One), carbachol + lithium. Potency, µM (doses to about 59.4 µM), usual class: inhibitors. 210,000 compounds, 0.35% hits. AID 1457, 2008;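 also: IP1 builds up when IMPase is blocked and the TR-FRET signal falls; nearly all actives have a fitted effect of over 50% in size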
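CHO-M1, 2000 cells/well, 16–30 h culture; cpd + low Li+, 30 min 37C; lysis with d2-IP1/Eu-anti-IP1 Ab, 10 min RT; TR-FRET 665/620 ratio and 620 channel; AC50 via Hill.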
ALDH1A1 inh – qHTS Assay for Inhibitors of Aldehyde Dehydrogenase 1 (ALDH1A1); Purified ALDH1A1, NADH fluorescence, propionaldehyde substrate; Potency, µM (highest dose often 75.3 µM), usual class: inhibitors; 220,000 compounds, 7.3% hits; active = well fitted inhibition curve with a large enough effect, not every such curve was filed as active; inconclusive = small, poorly fitted or top-dose-only effect, or another doubt; inactive = no such curve, though single readings can be large or run the other way
PNC assembly inh – High Content Assay for Compounds that inhibit the Assembly of the Perinucleolar Compartment. 140,000 compounds, 3.1% hits. activity change (PNC), negative = inhibition, % at 10 µM. PC3M PTB-GFP, PNC prevalence imaging, 16 h; hits give low values;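 active = readout at or below -70, meaning at least 70% loss of cells showing the perinucleolar compartment, a nuclear body marking cancer cells; inconclusive = readout between -30 and a set limit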
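Compounds are pinned in duplicate onto adhered PC3M cells stably expressing GFP-tagged PTB and incubated 16 h at 37 C. Cells are then fixed, nuclei stained with Hoechst, and PNC-positive cells counted.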
NPSR antagonist – qHTS Assay for Antagonists of the Neuropeptide S Receptor: cAMP Signal Transduction. Q6W5P4. CHO-NPSR cells, cAMP TR-FRET, antagonist mode. Potency, µM (doses to about 38.3 µM), usual class: inhibitors. 220,000 compounds, 1% hits; also: nearly all actives have a fitted effect of over 50% in size
Target sequence (Q6W5P4 whole entry, looked up): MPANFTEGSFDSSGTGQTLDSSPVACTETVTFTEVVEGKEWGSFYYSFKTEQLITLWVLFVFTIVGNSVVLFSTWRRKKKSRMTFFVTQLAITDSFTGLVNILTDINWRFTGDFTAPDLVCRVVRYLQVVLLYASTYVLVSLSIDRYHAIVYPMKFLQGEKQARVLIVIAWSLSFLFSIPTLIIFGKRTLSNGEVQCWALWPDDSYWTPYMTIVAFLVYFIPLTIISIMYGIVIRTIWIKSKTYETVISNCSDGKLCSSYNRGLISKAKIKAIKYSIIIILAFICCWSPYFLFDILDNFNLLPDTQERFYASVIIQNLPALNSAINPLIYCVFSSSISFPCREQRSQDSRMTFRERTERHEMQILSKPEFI
Of the large screens only hits and unclear results are named; the others gave an inactive call. Shown are actives, neighbours in structure and some others; about 11% of the full set was active somewhere. Unless noted, calls follow the shape of the dose curve; as a rule, active = well fitted curve in the direction sought with a large enough effect; inconclusive = small, poorly fitted or top-dose-only effect, or another doubt; inactive = no such curve, though single readings can be large; an effect the other way counts as inactive or inconclusive.

CC(NC(=O)c1ccc(N(C)C)cc1)C(c1cccs1)N1CCN(C)CC1 (configuration not stated)	PNC assembly inh inconclusive
Cc1ccc(NC(=O)CSc2ncc3ccccn23)cc1C	ALDH1A1 inh 3.2µM (no result: IMPase cell inh, HPGD inh, PNC assembly inh)
Cc1cc(C)cc(OCC(=O)NCCN2CCOCC2)c1	none
CCOC(=O)C1CCCN(C(=O)C(C)Oc2ccc(Cl)cc2Cl)C1 (configuration not stated)	none
Cc1nn(-c2cc(N3CCNCC3)ccc2[N+](=O)[O-])c(=O)c2ccccc12	ALDH1A1 inh inconclusive, PNC assembly inh -97
NS(=O)(=O)c1cccc(NS(=O)(=O)c2ccc(/C=C/C(=O)O)cc2)c1	none (no result: IMPase cell inh, HPGD inh, IMPase Li cell, ALDH1A1 inh, PNC assembly inh)
O=C(c1cnn2c(C(F)(F)F)cc(-c3ccc4c(c3)OCO4)nc12)N1CCCC1	HPGD inh 4.5µM
COc1ccc(-n2c(=O)c3c4c(sc3n3c(=S)[nH]nc23)CCCC4)cc1	PNC assembly inh inconclusive (no result: IMPase cell inh)
COc1ccc(-n2c(SCC(=O)NNC(=O)c3ccc(C)cc3)nnc2-c2ccncc2)cc1	none (no result: IMPase cell inh)
Cc1ccc(NC(=O)Cn2c(O)c(N=NC(=O)c3ccncc3)c3ccccc32)cc1	ALDH1A1 inh 4.5µM (no result: IMPase cell inh, HPGD inh, PNC assembly inh)
COc1ccccc1NS(=O)(=O)c1cc(NC(=O)c2ccncc2)ccc1N1CCCC1	ALDH1A1 inh 11.2µM (no result: IMPase cell inh, HPGD inh, PNC assembly inh)
Cc1cc(-c2ccc(Cl)cc2Cl)c(C#N)c(=O)[nH]1	none (no result: IMPase cell inh, HPGD inh, IMPase Li cell, ALDH1A1 inh, PNC assembly inh)
COCCN(C(=O)Cc1cccs1)c1nnc(-c2cccnc2)s1	ALDH1A1 inh inconclusive, PNC assembly inh -100
O=C(Nc1cnn(Cc2ccccc2)c1)NC12CC3CC(CC(C3)C1)C2	NPSR antagonist inconclusive
CCOc1ccc(N2C(=O)CSC2c2ccncc2)cc1 (configuration not stated)	PNC assembly inh -100
Cc1ccc(C(=O)CSC2=C(C#N)C(c3ccco3)CC(=O)N2)c(C)c1 (configuration not stated)	HPGD inh inconclusive, ALDH1A1 inh inconclusive
NS(=O)(=O)c1cc(C(=O)OCC(=O)c2ccccc2)c(Cl)cc1Cl	ALDH1A1 inh 15.8µM (no result: IMPase cell inh, HPGD inh, IMPase Li cell, PNC assembly inh)
O=C(C1CCN(S(=O)(=O)c2cccnc2)CC1)N1CCN(c2ccc(Cl)cc2)CC1	none (no result: IMPase cell inh, HPGD inh, IMPase Li cell, ALDH1A1 inh, PNC assembly inh)
CCCCC(=O)Nc1ccc2c3c(cccc13)C(=O)N2CC	ALDH1A1 inh 7.1µM
N=c1c2c(n(Cc3ccc(Cl)c(Cl)c3)c3c1CCC3)CCCC2	none (no result: HPGD inh, IMPase Li cell)
Cc1[nH]c2ccccc2c1C(=O)C(C)OC(=O)c1ccc([N+](=O)[O-])o1 (configuration not stated)	ALDH1A1 inh inconclusive (no result: IMPase cell inh, HPGD inh, PNC assembly inh)
CCn1c(=O)c(C(=O)Nc2ccccc2C)c(O)c2ccccc21	HPGD inh inconclusive, PNC assembly inh -100.0
CCN(CC)c1ccc(C(=S)NCc2ccccc2)cc1	ALDH1A1 inh 10µM (no result: IMPase cell inh, HPGD inh, PNC assembly inh)
CCOC(=O)C1=C(N)OC2=C(C(=O)CC(C)(C)C2)C1c1ccc(CC)s1 (configuration not stated)	none (no result: IMPase cell inh, HPGD inh, PNC assembly inh)
Cc1cc(C)n(C(=O)c2cc3c(s2)CCCC3)n1	ALDH1A1 inh 20µM
CCOCCn1c(-c2ccc(OC)cc2)nc2ccccc21	PNC assembly inh -106
COc1ccc(NCc2nc3ccccc3n2CCOc2ccc(C)cc2)cc1	PNC assembly inh -113 (no result: IMPase cell inh)
Cc1cc2cc(CN(Cc3cccs3)C(=S)NCc3ccco3)c(=O)[nH]c2cc1C	HPGD inh inconclusive, ALDH1A1 inh inconclusive (no result: IMPase cell inh)
O=C(CCn1c(=O)[nH]c2ccccc2c1=O)Nc1ccccc1	PNC assembly inh inconclusive
CSc1nc(-c2ccc(Cl)cc2Cl)[nH]c(=O)c1C#N	HPGD inh 2.51µM, PNC assembly inh inconclusive (no result: IMPase cell inh)
N=c1c2c(n(Cc3ccc(Br)cc3)c3c1CCC3)CCCC2	PNC assembly inh -123 (no result: IMPase cell inh)
CCOC(=O)C1=C(N)OC2=C(C(=O)CC(C)(C)C2)C1c1ccc(C)s1 (configuration not stated)	ALDH1A1 inh 13µM (no result: IMPase cell inh, HPGD inh, PNC assembly inh)
O=C1CCC(=O)N1CCC(c1ccc(F)cc1)c1ccco1 (configuration not stated)	none
Cc1ccc(N2C(=O)NC(NC(=O)C3CC3)(C(F)(F)F)C2=O)cc1 (configuration not stated)	PNC assembly inh -100 (no result: IMPase cell inh)
O=C(Cc1ccccc1)NC(NCCCN1CCOCC1)(C(F)(F)F)C(F)(F)F	none
CCCCN(C(=O)Cc1cccs1)c1nnc(-c2cccnc2)s1	ALDH1A1 inh 18µM
COc1ccc(-n2c(C)cc(C(=O)CN3C(=O)c4ccccc4C3=O)c2C)cc1	ALDH1A1 inh inconclusive, PNC assembly inh inconclusive, NPSR antagonist inconclusive
CN1CCNC(=O)C1CC(=O)NCC1(c2ccccc2)CCCCC1 (configuration not stated)	ALDH1A1 inh 15.8µM (no result: IMPase cell inh, HPGD inh, PNC assembly inh)
Cc1nn(-c2ccc(S(=O)(=O)O)cc2)c(O)c1N=Nc1ccc(-c2ccc(N=Nc3ccc4c(S(=O)(=O)O)cc(S(=O)(=O)O)c(N)c4c3O)c(O)c2)cc1O.[Cu].[Cu]	HPGD inh 0.79µM, ALDH1A1 inh inconclusive (no result: IMPase cell inh, PNC assembly inh, NPSR antagonist)
Cn1c(=O)c2c(nc(CN3CCN(Cc4ccccc4)CC3)n2Cc2ccccc2)n(C)c1=O	none
CCOC(=O)C1(CCCc2ccccc2)CCN(C(=O)c2cncs2)CC1	ALDH1A1 inh 5.6µM (no result: IMPase cell inh, HPGD inh, IMPase Li cell, PNC assembly inh)
